The source of these data is PubChem BioAssay (NCATS).

Inconclusive results are not listed. Entries that show only a call come without a potency. Calls of active or inactive are those of the source. The call rests on the fitted dose curve.

Chain of Thyroid hormone receptor beta (Homo sapiens) (P10828 whole entry, looked up): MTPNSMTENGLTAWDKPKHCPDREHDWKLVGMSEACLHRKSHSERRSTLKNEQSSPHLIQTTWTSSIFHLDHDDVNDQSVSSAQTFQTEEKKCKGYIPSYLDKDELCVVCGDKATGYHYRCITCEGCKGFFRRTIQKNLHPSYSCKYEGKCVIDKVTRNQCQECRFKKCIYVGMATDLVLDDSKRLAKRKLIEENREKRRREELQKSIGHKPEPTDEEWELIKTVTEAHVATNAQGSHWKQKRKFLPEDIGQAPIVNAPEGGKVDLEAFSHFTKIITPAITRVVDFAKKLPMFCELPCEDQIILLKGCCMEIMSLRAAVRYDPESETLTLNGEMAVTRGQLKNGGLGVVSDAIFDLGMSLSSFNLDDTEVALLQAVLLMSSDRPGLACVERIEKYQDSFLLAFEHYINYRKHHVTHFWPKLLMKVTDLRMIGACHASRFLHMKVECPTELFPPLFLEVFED
Chain of Retinoic acid receptor RXR-alpha (Homo sapiens) (P19793 whole entry, looked up): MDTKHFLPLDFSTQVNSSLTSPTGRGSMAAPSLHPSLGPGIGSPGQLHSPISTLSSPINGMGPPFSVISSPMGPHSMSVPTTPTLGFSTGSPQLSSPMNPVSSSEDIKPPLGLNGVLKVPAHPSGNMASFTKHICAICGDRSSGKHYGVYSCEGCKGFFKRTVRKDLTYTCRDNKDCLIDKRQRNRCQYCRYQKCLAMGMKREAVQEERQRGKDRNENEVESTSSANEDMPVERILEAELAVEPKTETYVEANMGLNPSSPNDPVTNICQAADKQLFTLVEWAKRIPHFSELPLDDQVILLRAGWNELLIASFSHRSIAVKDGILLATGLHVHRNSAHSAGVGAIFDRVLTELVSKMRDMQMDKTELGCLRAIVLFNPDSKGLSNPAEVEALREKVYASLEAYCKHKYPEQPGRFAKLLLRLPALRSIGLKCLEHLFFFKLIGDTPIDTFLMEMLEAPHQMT

The first assay addresses Retinoic acid receptor RXR-alpha (Homo sapiens) (UniProt P19793). Kind of assay: qHTS assay for small molecule agonists of retinoid X receptor alpha signaling (AID 588544). As to conditions: HEK293T RXRa-UAS-bla, beta-lactamase reporter, 18 h; series mostly up to 76.7 µM. On the technique in general: qHTS replaces the single test concentration by a dilution series.
Regarding `CC(C)OC(=O)Nc1cccc(Cl)c1`, the Potency result is “inactive”.

Take `CNC(=O)Oc1cccc2c1OC(C)(C)O2`: the Potency result was “inactive”.

For the compound `CCS(=O)CCSP(=O)(OC)OC` (stereo not drawn), the Potency entry is “inactive”.

As to `COP(N)(=O)SC` (stereo not drawn), the Potency result is “inactive”.

In the case of `CC(C)(C)C(=O)C(Oc1ccc(Cl)cc1)n1cncn1` (stereo not drawn), the Potency entry was “inactive”.

As for `CC(C)N1C(=O)c2ccccc2NS1(=O)=O`, the Potency result was “inactive”.

Regarding `O=C(O)COc1cc(Cl)c(Cl)cc1Cl`, the Potency result was “inactive”.

In the case of `CCC(=O)Nc1ccc(Cl)c(Cl)c1`, the Potency result is “inactive”.

On to `CNC(=O)CSP(=S)(OC)OC`, for which the Potency result was “inactive”.

`N#Cc1c(Cl)cccc1Cl`: the Potency result was “inactive”.

Regarding `COc1nc(NC(C)C)nc(NC(C)C)n1`, the Potency result is “inactive”.

On to `CNC(=O)Oc1ccccc1OC(C)C`, for which the Potency result is “inactive”.

The next assay addresses Thyroid hormone receptor beta (Homo sapiens) (UniProt P10828). Kind of assay: qHTS assay for small molecule agonists of thyroid hormone receptor beta signaling (AID 588545). As to conditions: TR-UAS-bla GripTite HEK 293, beta-lactamase ratio, agonist mode, 18 h, percent of T3 response, DMSO as zero; series mostly up to 76.7 µM. A digest of the protocol:
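TR-UAS-bla GripTite HEK 293 cells (2500/well, medium with 2% charcoal/dextran FBS) were treated in agonist mode for 18 h at 37 C, titrated. Beta-lactamase was read by CCF4 ratio after 2 h; normalized to 10 nM T3 (100%) and DMSO, Hill-fitted for EC50 and efficacy.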
With `CCCCSP(=O)(SCCCC)SCCCC`, the result was inactive.

In the case of `COP(N)(=O)SC` (stereo not drawn), the result was inactive.

For `CC(C)(C)C(=O)C(Oc1ccc(Cl)cc1)n1cncn1` (stereo not drawn), the result was inactive.

As for `CC(C)N1C(=O)c2ccccc2NS1(=O)=O`, the outcome was inactive.

With `CNC(=O)CSP(=S)(OC)OC`, the outcome was inactive.

`COc1nc(NC(C)C)nc(NC(C)C)n1`: the outcome was inactive.
